This note sets out measurements from PubChem BioAssay (NCI).

Assay in all cases: NCI-60 one-dose screen, 48 h (100 = growth as untreated, 0 = no growth, -100 = all killed)
What all share (settings): 10 µM unless noted

Experiment [1] deals with SR leukemia.
The test system of experiment [2] is RPMI-8226 leukemia.
Experiment [3] deals with OVCAR-8 ovarian.
Experiment [4] concerns OVCAR-5 ovarian.
Experiment [5] concerns OVCAR-4 ovarian.
Experiment [6] deals with SK-OV-3 ovarian.
Experiment [7] relates to IGROV1 ovarian.
For experiment [8], the system named is OVCAR-3 ovarian.
In experiment [9] the test system is NCI/ADR-RES ovarian.
Experiment [10] concerns T-47D breast.
Experiment [11] deals with BT-549 breast.
Experiment [12] concerns MDA-MB-435 melanoma.
The subject of experiment [13] is MCF7 breast.
The subject of experiment [14] is HCT-116 colon.
In experiment [15] the test system is HCC-2998 colon.
The test system of experiment [16] is KM12 colon.
For experiment [17], the system named is MDA-MB-468 breast.
The subject of experiment [18] is HS 578T breast.
Experiment [19] concerns SW-620 colon.

Compounds without any hit were thinned out: in the full panel of roughly 83,000, 20% have a hit.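 Cell lines were cultured in 96-well plates, exposed to a single compound concentration, and assessed for percent growth 48 hours later.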 A number with no mark means an inactive call. Active and inactive are the calls of the source. Rule for the calls: active = growth percent below 10; inactive = the rest.

With `CC(=O)Nc1cccc(Nc2nc(N[C@H]3CCCc4ccccc43)c3ccccc3n2)c1`, the growth in experiment [1] was 81.3%; in experiment [2] it was 103%; in [3], 103%; in experiment [4] it was 103%; in experiment [5] it was 104%; in experiment [6], 91.6%. The growth in [7] is 111%; in [8] it was 107%; in experiment [9], 100%; in experiment [10], 102%; in experiment [11] it was 131%; in experiment [12] it was 102%. In addition, the growth in [13] was 95.6%; in experiment [14], 108%; in [15], 117%; in experiment [16], 101%.
Take `CCN(CC)C(=O)N/C(N)=N/c1nc2ccccc2s1`: the growth is 32% in [1]; 31.5% in experiment [2]; 55.5% in experiment [3]; 72.4% in experiment [4]; 22.2% in experiment [5]; 71.9% in experiment [6]. Further, the growth in experiment [7] is 72.1%; in experiment [8] it was 68.2%; in [9], 23.3%; in [10], 12.6%; in experiment [11], 16.5%; in [12], 37.5%. The growth is 37.6% in experiment [13], 43.4% in [14], 88.2% in experiment [15] and 73.9% in [16].
`N#Cc1c(-c2ccc(Br)cc2)nc2n[nH]c(-c3ccc(Br)cc3)c2c1-c1ccc(F)cc1`: the growth in [1] was 80.7%; in experiment [2], 72.7%; in experiment [3], 101%; in experiment [4] it was 98.1%; in [5], 96.4%; in experiment [6], 72.7%. For the same compound, the growth is 75.1% in experiment [7]; 106% in experiment [8]; 97.2% in experiment [9]; 74.6% in [10]; 107% in experiment [11]; 102% in [12]. In addition, the growth in experiment [13] was 78.7%; in [14], 95.3%; in experiment [15] it was 108%; in [16], 105%; in experiment [17], 110%.
`CC1=C(C(=O)c2ccccc2)C(c2cccc(Cl)c2Cl)n2c(nc3ccccc32)N1` (centres undefined): the growth in experiment [1] is 39.2%; in [2], 86%; in [3], 26.3%; in experiment [4] it was 60.3%; in experiment [5] it was 65.2%; in [6], 33.7%. The growth is 77.7% in [7]; 35.5% in experiment [8]; 19.1% in [9]; 76.6% in [10]; 52.4% in experiment [11]; 72.1% in experiment [12]. Also, the growth in experiment [13] is 26.7%; in experiment [14], 50.1%; in [15], 88%; in experiment [16], 92%.
Turning to `COc1ccc(NC(=O)c2sc3nc(C(C)C)ccc3c2N)cc1`, the growth is 60% in experiment [1]; 54.5% in [2]; 89.1% in [3]; 83.2% in experiment [4]; 56.7% in experiment [5]; 97.9% in experiment [6]. In addition, the growth is 100% in experiment [7]; 93.9% in experiment [8]; 59.6% in experiment [9]; 42% in [10]; 88.5% in [11]; 87.5% in experiment [12]. Also, the growth in [13] is 79.5%; in [14], 94.7%; in [15] it was 100%; in experiment [16] it was 78.2%; in experiment [17], 55.8%.
`Cc1ccc([C@H]2C(C(=O)c3ccc(Cl)cc3)C3(N[C@@H]2c2ccccc2)C(=O)Nc2ccc(Br)cc23)cc1` (some centres undefined): the growth is 2.24% (active) in experiment [1]; 40.7% in experiment [2]; 66.4% in experiment [3]; 73.2% in [4]; 56.3% in [5]; 79.4% in experiment [6]. Moreover, the growth was 60.1% in [7]; 64% in experiment [8]; 83.2% in experiment [18]; 55.5% in experiment [9]; 41.1% in [10]; 96.3% in experiment [11]. The growth in experiment [19] was 70.6%; in [13] it was 21.2%; in experiment [14], 30.7%; in experiment [15], 25.7%; in [16], 39%; in experiment [17], 59.5%.
Consider `N#Cc1c(-c2cccc(O)c2O)cc(-c2ccc3ccccc3c2)[nH]c1=O`, for which the growth was 12.1% in [1]; 60.9% in experiment [2]; 69.8% in experiment [3]; 79.5% in experiment [4]; 69.5% in experiment [5]; 77.6% in experiment [6]. The growth was 48.8% in [7]; 18.9% in experiment [8]; 90.6% in experiment [9]; 68.9% in experiment [10]; 52.8% in [11]; 72% in [12]. Further, the growth in experiment [13] is 59.8%; in experiment [14], 34.5%; in experiment [15], 74.3%; in experiment [16] it was 19.5%.
For the compound `Cc1c(C(=O)NNC(=O)c2ccc(Cl)cc2)nnn1-c1ccc(Cl)cc1`, the growth in experiment [1] is 84.4%; in experiment [2] it was 95.7%; in experiment [3] it was 104%; in experiment [4] it was 93.6%; in experiment [5] it was 92.4%; in experiment [6], 82.3%. Moreover, the growth in experiment [7] was 106%; in experiment [8] it was 114%; in experiment [9] it was 91.3%; in experiment [10], 89.9%; in [11], 94.1%; in [12] it was 98.5%. For the same compound, the growth was 81.2% in experiment [13], 85.3% in [14], 109% in [15] and 101% in experiment [16].
As for `CC(C)CCNC(=O)N/C(N)=N/c1nc2ccccc2s1`, the growth in [1] is 34.4%; in experiment [2], 38.2%; in [3], 70.7%; in experiment [4], 93%; in experiment [5], 48.7%; in experiment [6] it was 87.9%. Besides, the growth was 76.6% in experiment [7]; 80.4% in experiment [8]; 56.6% in experiment [9]; 46.6% in experiment [10]; 64.6% in experiment [11]; 44.2% in [12]. Also, the growth in [13] was 28.5%; in experiment [14] it was 54.7%; in experiment [15] it was 97.6%; in [16], 62.7%; in [17], 5.8% (active).
